Results on 94 compounds are retold here after PubChem BioAssay AID2314 (National Center for Advancing Translational Sciences (NCATS), 2010).

The whole screen tested about 300,000 compounds, of which about 37,000 (12%) were called active. The sample holds actives, similar compounds and a random draw of the others, so the mix is not that of the screen. Values without a mark were called inactive. Cut-off read from the data, not from the text of the source: active = max response mostly above about 13% (no sharp cut-off); inactive = mostly below about 14%.

The assay can be described thus: Cycloheximide Counterscreen for Small Molecule Inhibitors of Shiga Toxin. Note: read at 38.3 µM for the half of the compounds with a filed dose; 0% is about no effect. The conditions noted are these: cell reporter, cycloheximide protein synthesis inhibition counterscreen; hits give high values. For orientation: A counterscreen serves to expose hits that act by an unwanted route or on another target.
Turning to `COc1cccc(N(C(=O)c2ccn[nH]2)C2(C(=O)Nc3c(C)cccc3C)CCCCC2)c1`, the max response was -5.43%.

With `CN(C)CCN(C(=O)C1CCCCC1)c1nc2cc3c(cc2s1)OCO3`, the max response was 15.2%.

In the case of `CC(/C=C/c1ccccc1)=N\NC(=O)C1CC1(C)c1ccccc1` (centres undefined), the max response was -2.65%.

`COc1ccc(C(=O)NCC(=O)N/N=C/c2ccc([N+](=O)[O-])o2)cc1OC`: the max response was 8.64%.

In the case of `COc1cc(C(=O)NCC2(c3ccccc3)CCCC2)ccc1OC(C)C`, the max response is -3%.

Turning to `O=C(Nc1nnc(SCc2ccccc2)s1)c1ccco1`, the max response was 23.3% (active).

On to `COc1ccc(CCNC(=O)CN2C(=O)CCSc3ccccc32)c(OC)c1`, for which the max response is -1.78%.

For `COc1ccc(OCc2cn3c(C)cc(C)nc3n2)cc1`, the max response was 17.1%.

Take `COc1cc(C(=O)NN(CCC#N)C2=NS(=O)(=O)c3ccccc32)cc(OC)c1OC`: the max response is -4.44%.

For `Cc1nn(-c2ccccc2)c(-n2cccc2)c1C(=O)O`, the max response is -4.68%.

As for `CC(C)N1C(=S)SC(C)(C)C1n1oc(=O)n(-c2ccc(Cl)c(Cl)c2)c1=O` (centres undefined), the max response is -1.96%.

Take `O=C(c1cc(COc2c(F)cccc2F)on1)N1CCSCC1`: the max response is 54.8% (active).

Consider `O=c1oc2cc(O)ccc2cc1-c1ccc(F)cc1`, for which the max response is 43.3% (active).

On to `CC(=O)CC(c1ccccc1)C1C(=O)Oc2ccccc2C1=O` (centres undefined), for which the max response was -3.15%.

On to `COc1ccccc1C(=O)N1CCN=C1SCc1cccnc1`, for which the max response was 0.58%.

As for `CC(CN1CCOCC1)OC(=O)c1ccc(C(C)(C)C)cc1` (centres undefined), the max response was 16.4% (active).

In the case of `COC(=O)C1(C)CC1(c1ccccc1)c1ccccc1` (centres undefined), the max response is -2.76%.

As to `S=c1[nH]nc(Nc2ccccc2)s1`, the max response is 1.07%.

Turning to `COc1ccccc1Nc1ncc(C(C)=O)c(C)n1`, the max response is 17% (active).

Consider `CCN(CC)C(=O)Oc1ccc(OC(=O)N(CC)CC)cc1`, for which the max response is 19%.

In the case of `CNC(=O)c1c(NC(NC(=O)c2ccco2)C(=O)c2ccc(Cl)cc2)sc2c1CCCC2` (centres undefined), the max response was -2.69%.

For `CC(=O)Nc1ccccc1OC(=O)N1CCOCC1`, the max response was 11.6%.

Consider `CCOC(=O)C1=C(c2ccccc2)NC(=O)NC1c1cc(OC)c(OC)cc1OC` (centres undefined), for which the max response is 1.07%.

With `COC(=O)CCc1sc(Nc2ccc(Br)cc2)nc1-c1ccc(OC)cc1`, the max response was 11.1%.

With `CSc1nnc(CNC(=O)c2ccccc2)n1-c1ccc(F)cc1`, the max response was -2.44%.

For `NC(=NC(=O)c1ccccc1)N1CCOCC1`, the max response was -1.9%.

Take `COc1ccc(CCNC(=O)CCNS(=O)(=O)c2cc(Br)cnc2N)cc1OC`: the max response is 13.2%.

In the case of `Cc1cc(C)cc(OCC(=O)NC(C)c2ccccc2)c1` (centres undefined), the max response was 4.02%.

In the case of `Nc1nonc1-n1nnc(C(=O)N/N=C/C2CCCCC2)c1-c1ccccc1`, the max response was -3.53%.

Take `Cc1nc2ccc(C(=O)N3CCN(c4ccccc4)CC3)cc2s1`: the max response was -1.5%.

Consider `Cc1cccc(NC(=O)N2CCCCCC2)c1C`, for which the max response is 8.83%.

Regarding `Cc1ccc(NC(=O)CN(C)Cc2ccc(F)cc2)c([N+](=O)[O-])c1`, the max response was 12.6% (active).

With `CCc1ccc(NC(=O)NC(C)c2ccc3c(c2)OCO3)cc1` (centres undefined), the max response is 0.596%.

For the compound `Cc1ccccc1CSc1nnc(-c2cccnc2)n1N`, the max response is 16.2%.

On to `CSc1ccccc1NC(=O)c1cc(C2CC2)on1`, for which the max response is 37.7% (active).

For the compound `COc1ccc(C(=O)NCCCN2CCOCC2)cc1Br`, the max response was 0.527%.

On to `O=C(NCc1ccc(Cl)c(Cl)c1)c1cccnc1`, for which the max response is -2.41%.

Turning to `O=C(NCc1ccccc1)C(c1cccnc1)N(C(=O)c1csnn1)c1ccc(F)cc1` (centres undefined), the max response is -4.58%.

Regarding `COc1ccc(NC(=O)N2CCC(Cc3ccccc3)CC2)cc1`, the max response was 19.5% (active).

For `Cc1ccc(C2CN(C)CC2C(=O)c2ccc(F)cc2)cc1` (centres undefined), the max response is -3.61%.

With `CCCCn1c(-c2cccc(C)c2)nc2cc3[nH]c(=O)c(C(C)C)nc3cc21`, the max response is 8.65%.

For the compound `CC(C)CC(=O)NC(=S)Nc1ccc(F)cc1F`, the max response was 23.2% (active).

Take `NC(=O)N1CCc2ccccc21`: the max response was -6.54%.

Turning to `COc1ccc(-c2nnc(SCc3cccnc3)o2)cc1`, the max response was 30.9% (active).

As for `CCc1ccc(N(C(=O)c2csnn2)C(C(=O)NC2CCCCC2)c2ccncc2)cc1` (centres undefined), the max response was 8.95%.

Take `CC(=O)Nc1ccc(-c2nc3ccccc3o2)cc1`: the max response was 35.3% (active).

Turning to `Cn1ncc2c(N3CCCCC3)nc(NCCCO)nc21`, the max response was -5.17%.

`COc1ccccc1N=C(C)C1=C(O)COC1=O`: the max response was -3.1%.

For `Cc1nn(C)c(Oc2ccccc2)c1CCNS(=O)(=O)c1ccc(F)cc1`, the max response is -1.22%.

Turning to `O=C(N/N=C/c1ccc(OCC2COCCO2)cc1)c1ccc(Br)cc1` (centres undefined), the max response was 3.9%.

Turning to `CCOc1ccc(N(C)S(=O)(=O)c2cnc[nH]2)cc1`, the max response is -3.61%.

With `O=C(Cn1cnc2ccccc21)N/N=C/c1ccco1`, the max response is 7.5%.

`COc1ccc(NC(=O)COC(=O)c2ccc(NS(=O)(=O)/C=C/c3ccccc3)cc2)cc1`: the max response is 0.764%.

In the case of `Cc1c(C(=O)N(C)CCc2cnn(C)c2)oc2c(F)cccc12`, the max response is -2.99%.

Consider `CS(=O)(=O)N(CC(=O)Nc1ccc(F)cc1F)c1cccc([N+](=O)[O-])c1`, for which the max response was 1.91%.

For the compound `O=C(N/N=C/c1ccc(OC(=O)c2ccccc2Cl)cc1)c1ccc(O)cc1`, the max response was -3.06%.

On to `Cc1nn(CC(=O)Nc2nc3ccccc3s2)c(C)c1[N+](=O)[O-]`, for which the max response is 16.7%.

With `CN(C)C(=O)c1nc2ccc(Cl)cn2c1CNCc1cccc(OC(F)(F)F)c1`, the max response was 0.689%.

As to `COCCn1c(C)cc(C(=O)CSc2nc3ccccc3c(=O)n2C(C)COC)c1C` (centres undefined), the max response was 13.4%.

In the case of `CC1CCC2CCCCC2N1C(=O)c1cc([N+](=O)[O-])cc([N+](=O)[O-])c1` (centres undefined), the max response was 10.4%.

As to `CN(C)Cc1c(C(=O)N/N=C/c2ccccc2OCc2ccc(F)cc2)nnn1-c1nonc1N`, the max response is -5.05%.

Take `Cc1ccc(-n2nc3cc(Cl)c(NC(=O)c4ccco4)cc3n2)cc1`: the max response was 45% (active).

Regarding `CC(NC(=S)Nc1ccccc1)C(c1cccs1)N1CCOCC1` (centres undefined), the max response is -0.819%.

Regarding `Cc1cc(-c2ccccc2)nc(N2CCC(C(=O)NC34CC5CC(CC(C5)C3)C4)CC2)n1`, the max response was 27.8% (active).

As to `Cc1c(Cl)cnc(NC(=O)COC(=O)c2ccc(S(=O)(=O)NCc3ccco3)cc2)c1Cl`, the max response was -0.376%.

`O=[N+]([O-])c1cc(Br)c(O)c(/C=N/Nc2nc3ccccc3s2)c1`: the max response is 26%.

For `O=[N+]([O-])c1cc(Cl)cc(/C=N/NC(=S)Nc2cc(S(=O)(=O)N3CCOCC3)ccc2Cl)c1O`, the max response was 6.73%.

Consider `Cc1ccccc1OCC(=O)Nc1nnc(S(=O)(=O)N2CCCC2)s1`, for which the max response was 1.8%.

Take `O=C(Nc1ccc2c(c1)OCO2)C1CC(c2c(F)cccc2Cl)=NO1` (centres undefined): the max response is 31.8% (active).

Take `Cn1c(-c2ccco2)nc2cc3ccccc3cc21`: the max response is 16.7% (active).

In the case of `Cc1ccc(NS(=O)(=O)c2ccc(C(C)(C)C)cc2)cn1`, the max response was -1.83%.

For the compound `O=C(NC(Cc1c[nH]c2ccccc12)C(=O)N/N=C/c1ccc(Br)cc1)c1cccs1` (centres undefined), the max response is 1.73%.

Consider `Cc1ccc2cc(/C=N/NC(=O)[C@@H]3CCCN3)c(Cl)nc2c1`, for which the max response is 12.2%.

On to `Cc1cccc(C(=O)NNC(=O)CSc2nnc(C(C)C)n2C)c1`, for which the max response is -5.35%.

For the compound `COc1cc(/C=C/C(=O)OCC(=O)N2CCOCC2)ccc1OCC#N`, the max response was -1.28%.

In the case of `CC(=O)c1cccc(NC(=S)N2CCCC2)c1`, the max response was 0.199%.

In the case of `Cc1cc(Nc2ccccc2)nc(N)n1`, the max response is 7.42%.

For the compound `O=C(N/N=C/c1ccccc1O)/C(=C/c1ccccc1)CCO`, the max response was 16.6% (active).

Consider `CC(=O)c1ccc(-c2nnc(CCC(=O)N(C)Cc3cnc4ccccn34)o2)s1`, for which the max response was 8.64%.

On to `O=C1CC(Sc2ncn[nH]2)C(=O)N1c1ccccc1` (centres undefined), for which the max response was -3.41%.

In the case of `Cc1ccc(OCC(=O)Nc2ccc(N3CCN(C(=O)c4ccco4)CC3)cc2)c(C)c1`, the max response was -1.02%.

Take `CC(=O)N(Cc1cc(=O)[nH]c2ccccc12)c1ccc(C)cc1C`: the max response was -0.991%.

On to `CCn1c(SCC(=O)N(C)C2CCS(=O)(=O)C2)nnc1-c1cccs1` (centres undefined), for which the max response was -1.86%.

On to `COCCCN1C(=O)C(=O)/C(=C(/O)c2ccc(S(=O)(=O)N3CCOCC3)cc2)C1c1ccc(F)cc1` (centres undefined), for which the max response was -2.34%.

Turning to `O=C(c1cc(COc2ccc(F)c(F)c2)on1)N1CCOCC1`, the max response was 42.1% (active).

On to `CCOC(=O)c1nc(-c2ccc3c(c2)OCO3)[nH]c1C`, for which the max response was 29% (active).

For `Cc1ccc(-c2nc3c(cnn3-c3ccccc3)c(=O)o2)cc1`, the max response is -3.4%.

Turning to `COc1ccc(-n2c(C)cc(C(=O)CN3C(=O)NC4(CCc5ccccc54)C3=O)c2C)cc1` (centres undefined), the max response was 3.03%.

Turning to `CCCN(CCC)S(=O)(=O)c1ccc(C(=O)N2CC3CCC(CC3)C2)cc1`, the max response was -1.36%.

Consider `Cc1cc(/C=N/Nc2ccc([N+](=O)[O-])cn2)c(C)n1-c1cccc(C(=O)O)c1`, for which the max response is 27.7% (active).

For `CCN(CC)S(=O)(=O)c1ccc(NC(=O)CN(c2cccc(F)c2)S(C)(=O)=O)cc1`, the max response was -1.18%.

On to `CCOC(=O)c1ccccc1CN1C(=O)c2ccccc2S1(=O)=O`, for which the max response is 0.941%.

As for `Cc1ccc(N2CCN(/N=C/c3cccs3)CC2)cc1`, the max response is 7.5%.

With `CCN(CC)c1ccc(NC(=O)CN2CCN(c3ccccn3)CC2)cc1`, the max response is -3.57%.
